Screening results (PubChem BioAssay)
Rows were chosen to be rich in hits. Some 2.8% of all compounds tested hit in one or more screens of this group.
CF NFkB block: cystic fibrosis NF-kB activation inhibition | inhibition, % at 5 µM | 360,000 compounds, 0.86% hits | KKLEB NF-kB-GFP reporter, PAF-induced, GFP fluorescence overnight;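 active = at least 50% inhibition at 5 µM, scaled per plate between neutral and stimulator controls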;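 also: PAF is a Pseudomonas aeruginosa culture filtrate used as stimulus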
HIF-2a inh: HIF-2a inhibition; 360,000 compounds, 0.72% hits; 786-0 RCC cells HIF-2a reporter, luciferase luminescence, overnight; AID 624352; inhibition, % at 18.8 µM;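 active = inhibition of the luminescence signal of 40% or more relative to plate controls, in a single-dose primary screen at 18.75 µM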
Peg3 promoter: inhibitors of Peg3 promoter | HeLa PEG-Prom luciferase reporter, luminescence, overnight | inhibition, % at 20 µM | 360,000 compounds, 1.7% hits;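 active = inhibition of at least 50% at 20 µM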
TRPM1 prom inh: inhibitors of MITF-driven TRPM1 promoter in melanoma cells; inhibition, % at 12.5 µM; SK-MEL-5 TRPM1 promoter luciferase, 24 h; 330,000 compounds, 0.83% hits;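 active = mean inhibition across replicates of 60% or more, whatever share of single replicates reaches that level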
Shn3 3UTR inh: reduces Shn3 3'UTR luciferase signal in osteoblasts; inhibition, % at 12.5 µM; Clone20 osteoblast Shn3 3'UTR firefly luciferase, 24 h; AID 588674; 360,000 compounds, 0.52% hits;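 active = mean inhibition of at least 75% with every replicate also reaching 75%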
KKLEB cytotox: counter-screen for CF NF-kB inhibitors: cytotoxicity; KKLEB CF airway cells viability, ATPlite luminescence, overnight; active compounds read low; cells stimulated with P. aeruginosa culture filtrate; activity change (cytotoxicity), % at 5 µM; 360,000 compounds, 0.36% hits;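 active = corrected activity change at or below -50% at 5 µM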
A number is an active result; n = inactive; x = no result given.

SMILES	CF NFkB block	HIF-2a inh	Peg3 promoter	TRPM1 prom inh	Shn3 3UTR inh	KKLEB cytotox
COc1ccc(CCNC(=O)c2cc3c(=O)n4ccccc4nc3n(C3CCCCC3)c2=N)cc1OC	n	n	n	n	n	n
COC(=O)CCC(NS(=O)(=O)OCC(Cl)(Cl)Cl)c1ccccc1 (stereo not given)	n	n	n	n	n	n
Cc1cccc(NC(=O)C(=O)NNC(=O)c2ccc(C(C)(C)C)cc2)c1	84	n	n	n	n	-62
C=CCC[C@@H](Cc1ccc(F)cc1)C(=O)OC[C@@H](Cc1c[nH]c2ccccc12)NC(=O)[C@@H](CC=C)CC(=O)NCCO	n	n	n	n	n	n
COc1ccc(-n2c(CNc3ccc(C)cc3)nnc2SCC(=O)Nc2nc(-c3ccccc3)cs2)cc1	n	n	n	n	n	n
Cc1cc(O)cc(O)c1/C=N/NC(=O)c1ccc2c(c1)OCCO2	n	n	n	x	91	n
O=C(CC(SCCO)c1ccc([N+](=O)[O-])cc1)c1ccco1 (stereo not given)	n	n	72	n	n	n
CCC(C)Nc1ccc(NC(C)CC)cc1 (stereo not given)	59.9	n	65.4	97.1	88.9	n
O=C1c2ccccc2C(=O)c2c(Nc3ccc(CCO)cc3)ccc(O)c21	n	n	n	n	n	n
COC(=O)C1=C/CCCN(C(c2ccccc2)c2ccccc2)/C=C\1C(=O)OC	n	n	n	x	n	n
Cc1ccc(/C=C2/C(=O)ON=C2c2ccccc2)o1	n	68	50	71	n	n
COc1ccc(S(=O)(=O)N(C(=O)c2ccco2)c2cc3sc(=O)oc3c3ccccc23)cc1	71	n	n	n	n	n
Cc1ccc2nc(-c3cccc(SC4CCCCC4)c3)c(NCc3ccccc3)n2c1	n	n	67	n	n	n
CCN(C(=O)CSc1nnc(SC(C)C)s1)C1CCS(=O)(=O)C1 (stereo not given)	n	n	n	n	n	n
COc1ccccc1/C=C1\SC(=S)N(CCC(=O)NNC(=O)c2ccccc2OC)C1=O	n	44.4	n	n	n	n
Nc1c(C(O)(C(F)(F)F)C(F)(F)F)cc(C(O)(C(F)(F)F)C(F)(F)F)c2ccccc12	n	41	n	n	n	n
O=C1C=C(NCc2ccccc2)c2ccccc2C1=O	n	n	n	104	n	n
CCN1CCN(Cc2ccc(NC(=O)c3cc(NC(=O)C(=O)c4c[nH]c5ccccc45)cc(OC)c3)cc2C(F)(F)F)CC1	n	n	93.6	n	n	n
Clc1ccc(OCCCNCc2ccccc2)c2ccccc12	n	n	93	n	n	-53
CC(=O)[C@H]1CC[C@H]2[C@@H]3CC=C4C[C@@H](OS(=O)(=O)O)CC[C@]4(C)[C@H]3CC[C@]12C	n	n	n	n	n	n
CCOc1ccc(S(=O)(=O)N(C(=O)c2ccco2)c2cc3sc(=O)oc3c3ccccc23)cc1	52	n	n	n	n	n
COc1ccccc1-c1cc2nc(C)c(CCC(=O)NCc3ccc(F)cc3)c(C)n2n1	n	n	n	n	n	n
COc1ccc(-n2cc(-c3ccccc3)c3c(NCCCN4CCOCC4)ncnc32)cc1	n	n	n	n	n	n
C=CS(=O)(=O)c1c2cc(OC)ccc2nc2ccc(OC)cc12	n	n	98	n	n	n
Cn1cc(CNCc2ccc(OC(F)(F)F)cc2)c(-c2ccc3c(c2)OCCO3)n1	n	n	n	n	x	n
SMILES	CF NFkB block	HIF-2a inh	Peg3 promoter	TRPM1 prom inh	Shn3 3UTR inh	KKLEB cytotox
O=C(C=Cc1ccccc1Cl)c1ccccc1	n	n	n	n	n	n
CC(/C=C1\SC(=S)N(c2ccc(C(=O)O)cc2)C1=O)=C\c1ccccc1	n	51	n	n	n	n
CC1CN(S(=O)(=O)c2cccc(C(=O)Nc3ccc(S(=O)(=O)NC4=NCCCCC4)cc3)c2)CC(C)O1 (stereo not given)	n	n	n	n	n	n
CN1C(=O)/C(=N\OC(=O)c2cccc3ccccc23)c2ccccc21	n	n	74	n	n	n
Cc1cccc(Nc2nc(NCCCN3CCOCC3)nc(N)c2[N+](=O)[O-])c1	n	n	n	n	n	n
COc1ccccc1N(C)S(=O)(=O)c1ccc(C(=O)N2CCCc3ccccc32)cc1	n	n	n	n	n	n
Cc1cc2c(=Cc3ccc(N(C)C)cc3)c3ccccc3n2[n+]1C	n	69	97	101	n	n
COc1cc(C(=O)Nc2ccc3c(c2)Cc2cc(NC(=O)c4cc(OC)c(OC)c(OC)c4)ccc2-3)cc(OC)c1OC	68	n	n	n	n	-77
COc1ccc(CCN2C(=NC(=O)C(C)C)SC3CS(=O)(=O)CC32)cc1OC (stereo not given)	n	n	n	n	n	n
